# Most compounds without a hit are left out; they make up all but 0.96% or so of the library.
# TRPV1 agonist – activates the human vanilloid receptor TRPV1. Q8NER1. TRPV1-expressing cells, Fluo-8 calcium influx, agonist mode. activation, % at 8.33 µM. hit rate 0.19% among 320,000. AID 540275; in the data active = activation above about 80%; inconclusive = between about 30% and that limit; note: 0% is about no effect
# Target sequence (Q8NER1 whole entry, looked up): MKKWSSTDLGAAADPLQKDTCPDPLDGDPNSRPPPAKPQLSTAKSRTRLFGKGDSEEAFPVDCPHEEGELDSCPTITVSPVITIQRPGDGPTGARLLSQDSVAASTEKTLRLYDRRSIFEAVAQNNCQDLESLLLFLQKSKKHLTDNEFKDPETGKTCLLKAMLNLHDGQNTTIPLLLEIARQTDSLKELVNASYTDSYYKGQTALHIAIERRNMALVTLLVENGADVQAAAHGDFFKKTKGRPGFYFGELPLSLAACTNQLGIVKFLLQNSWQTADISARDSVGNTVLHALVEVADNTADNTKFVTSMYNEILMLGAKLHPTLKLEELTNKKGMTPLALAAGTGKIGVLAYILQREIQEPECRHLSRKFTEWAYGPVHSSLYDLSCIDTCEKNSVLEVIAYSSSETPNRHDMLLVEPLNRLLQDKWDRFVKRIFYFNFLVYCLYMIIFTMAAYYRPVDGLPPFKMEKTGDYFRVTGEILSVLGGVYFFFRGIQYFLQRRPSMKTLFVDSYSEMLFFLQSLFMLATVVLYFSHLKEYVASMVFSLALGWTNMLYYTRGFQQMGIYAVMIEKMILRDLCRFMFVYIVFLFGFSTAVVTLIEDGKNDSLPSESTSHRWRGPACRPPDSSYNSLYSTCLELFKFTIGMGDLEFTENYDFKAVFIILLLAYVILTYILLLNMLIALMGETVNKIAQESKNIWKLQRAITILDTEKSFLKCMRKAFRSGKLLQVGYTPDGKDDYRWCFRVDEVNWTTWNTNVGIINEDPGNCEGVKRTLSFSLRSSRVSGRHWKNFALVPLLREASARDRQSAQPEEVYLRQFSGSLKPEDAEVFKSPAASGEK
#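 TRPV1-expressing cells were cultured overnight at 35.5C and loaded with Fluo-8 calcium dye for 40 to 90 min at room temperature. After a 10 s baseline, compound was added and calcium influx was read kinetically for 3 min (ex 480/em 520 nm).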
# TRPV1 PAM – human TRPV1 potentiation. TRPV1-expressing cells, Fluo-8 calcium influx, capsaicin EC20 potentiation. potentiation, % at 8.33 µM. hit rate 0.02% among 320,000. AID 540277; in the data active = potentiation above about 80%; inconclusive = between about 30% and that limit; note: 0% is about no effect
#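 Cells expressing TRPV1 were dye-loaded with Fluo-8 and read kinetically: 10 s baseline, 3 min after compound (agonist portion), then 2 min after EC20 capsaicin (allosteric enhancer portion). Calcium-bound dye fluorescence at 480/520 nm.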
# TRPML1 blocker – blocks the human TRPML1 channel | Q9GZU1 | TRPML1-inducible cells, Ca2+ dye fluorescence, FDSS; hits give low values; inhibition of EC80 agonist-evoked calcium signal | activity change, negative = inhibition, % (no concentration beside the values) | hit rate 0.02% among 390,000; in the data active = activity change below about -50%; inconclusive = between about -30% and that limit;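 note: stimulus is agonist 54-4 at its EC80 concentration; % is set by controls: 0 for no effect and ±100 for the full control effect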
#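 TRPML1-DL cells, Tet-induced overnight (~16 h, 37 °C) at 1,500 cells/well, were loaded with Ca8 no-wash dye plus quencher for 45-90 min at room temperature. Compounds were pinned during FDSS kinetic reading; agonist 54-4 at EC80 (4 uM final) then added.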
# TRPML1 agonist – activates the human TRPML1 channel; Q9GZU1; TRPML1-expressing cells, Ca2+ dye fluorescence, FDSS; activation, % (no concentration beside the values); hit rate 0.12% among 410,000; AID 624414; in the data active = activation above about 50%; inconclusive = mostly about 30% to 49%; note: 0% is about no effect
#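 TRPML1-DL cells, Tet-induced overnight (~16 h, 37 degrees C), loaded 45-90 min at room temperature with Ca8 no-wash calcium dye plus quencher. FDSS fluorescence: 10 s baseline, compound pin-transfer, 110 s agonist read, then EC80 54-4 (4uM final) and 110 s antagonist read.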
# TRHR PAM – TRH receptor (human) allosteric enhancement; P34981; hit rate 0.66% among 360,000; TRHR cells, fluo-8 calcium fluorescence, EC20 TRH enhancement; enhancement, % at 2 µM; in the data active = enhancement above about 30%; note: 0% is about no effect
#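 Enhancer read-out: after compound pinning and an initial kinetic agonist-mode read, an EC20 of TRH (10 nM final) was injected and fluo-8 calcium signal (Ex 480/Em 530) followed at 1 s/cycle for 100 cycles in TRHR-expressing cells.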
# TRHR agonist – agonists of human TRH receptor | TRHR cells, calcium flux fluo-8, FDSS agonist mode | hit rate 0.18% among 360,000 | P34981 | activation, % at 2 µM; in the data active = activation above about 30%; note: 0% is about no effect
#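 TRHR-expressing cells loaded with fluo-8 calcium dye; 23 nL library compound pin-transferred, kinetic FDSS fluorescence (Ex 480/Em 530) recorded about 180 s for agonist-induced calcium release, before a 10 nM TRH EC20 addition for potentiator mode.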
# The depositor's hits bear a star; ? = inconclusive; nt = no result given.
SMILES,TRPV1 agonist,TRPV1 PAM,TRPML1 blocker,TRPML1 agonist,TRHR PAM,TRHR agonist
CC(C)n1c(N2CCN(C(=O)Nc3ccc(Cl)cc3)CC2)nc2ccccc21,82.2*,-15.2,9.0,-0.3,4.3,-1.1
CCCCCn1c(=O)c(C(=O)c2ccccc2)nc2ccccc21,?,-16.6,16.0,2.2,-8.5,0.4
COC(=O)N/N=C(\C)c1ccc(-n2ccnc2)cc1,-0.5,-13.5,2.8,-0.7,40.7*,0.1
COc1cccc(/C=C2\SC(N3CCC(C)CC3)=NC2=O)c1OC,93.0*,-15.8,-2.4,1.6,-5.2,-0.7
CCOC(=O)CCCCNCc1ccccc1,2.4,-6.8,-16.5,0.4,30.2*,0.5
O=C(c1ccc([N+](=O)[O-])cc1)N(Cc1ccc(Cl)cc1)N1C(=O)CCCC1=O,-2.4,7.6,36.3,19.3,-19.5,36.0*
C=CCNC(=O)c1onc(CSc2cccc3ccccc23)c1C(=O)O,0.6,2.0,-14.7,-1.1,32.5*,-0.1
O=C(c1ccc([N+](=O)[O-])cc1)N(Cc1ccc(Cl)cc1Cl)N1C(=O)CCCC1=O,-3.8,-0.1,-12.3,-0.1,-7.7,0.8
CN1C(=O)CC(c2ccco2)Sc2ccccc21 (stereo not given),0.3,?,-4.4,0.4,35.0*,-0.5
Cc1cc[n+](CC(=O)c2cccc([N+](=O)[O-])c2)c2ccccc12,-2.5,4.6,nt,nt,34.2*,1.3
COc1ccccc1-c1coc2c(CN3CCOCC3)c(O)ccc2c1=O,1.7,-7.8,-3.3,-0.6,1.0,-0.2
COc1ccc([N+](=O)[O-])cc1C(=O)C(=O)c1ccccc1,2.1,3.3,67.1,-0.2,32.7*,-0.7
COCCOC(=O)N1CCN(/[N+]([O-])=N/Oc2ccc([N+](=O)[O-])cc2[N+](=O)[O-])CC1,nt,nt,-3.5,2.5,nt,nt
O=C(NC(=S)Nc1cccc2cc(O)ccc12)c1ccco1,16.0,0.5,-59.2*,2.1,0.7,-0.8
Cc1ccc(C(=O)NNC(=S)NC(=O)c2ccccc2)cc1,nt,nt,-12.3,-0.2,nt,nt
Cc1cc(C)c2nccc(C)c2c1,nt,nt,nt,0.1,nt,nt
COc1ccc(-c2csc(Nc3ccccc3)[n+]2Cc2ccccc2)cc1,0.1,8.3,14.0,-0.6,22.8,0.0
O=S(=O)(N1CCN(c2nc(-c3cccs3)nc3ccccc23)CC1)C(F)(F)F,nt,nt,nt,0.2,nt,nt
Cc1cc(C)cc(Nc2cc(=O)n(C3CCCCC3)c(=O)[nH]2)c1,-2.3,15.3,7.4,0.2,-4.1,1.6
O=C(COc1ccccc1C(=O)OCC(=O)N1CCOCC1)Nc1ccc(Br)cc1,nt,nt,nt,-0.5,nt,nt
COc1ccc(CN(Cc2ccccc2)C(=O)Nc2ccccc2)cc1COc1ccc(NC(C)=O)cc1,nt,nt,nt,0.1,nt,nt
COC(=O)C1=C(C)N(Cc2ccccc2)C(=NCC2CC2)N[C@H]1c1ccccc1,-0.8,5.3,-7.3,-0.5,17.7,-0.6
O=S(=O)(c1ccc2c(c1)OCCO2)N1CCN(S(=O)(=O)c2ccc3nc(Cl)c(Cl)nc3c2)CC1,nt,nt,nt,nt,0.6,-0.8
O=C1OCC(CO)(CO)N=C1NNc1ccccc1Cl,-0.9,?,12.6,0.3,31.0*,1.1
Cc1cccc(C(=O)NNC(=S)NC(=O)c2cccs2)c1,10.6,-6.3,2.0,66.2*,-7.2,20.3
SMILES,TRPV1 agonist,TRPV1 PAM,TRPML1 blocker,TRPML1 agonist,TRHR PAM,TRHR agonist
C/C(=N/NC(=O)Nc1ccccc1)c1ccc(C)cc1,1.7,-1.6,37.2,1.2,32.7*,0.0
Brc1ccccc1/C=N/Nc1ccc2ccccc2n1,7.7,2.5,-7.9,1.0,-2.6,0.6
CCn1c(SC(C)C(=O)Nc2ccc(C)cc2)nnc1-c1ccccc1 (stereo not given),nt,nt,nt,-0.9,nt,nt
COc1ccc(/C=C/c2ccnc3ccccc23)c(OC)c1,nt,nt,nt,0.0,nt,nt
COc1ccc(CNC(=S)Nc2cccc(F)c2)cc1,87.6*,-7.4,17.3,0.6,-1.3,0.7
Clc1ccc(/C=C\c2nccc3c2[nH]c2ccccc23)cc1,?,-2.8,-11.4,-0.2,-3.9,0.2
CCCN1CCN(c2ncnc3scc(C4COc5ccccc5O4)c23)CC1 (stereo not given),8.4,12.9,34.8,1.3,35.9*,-0.6
CC1(C)Cc2c(cnn2-c2cccc(F)c2)C(NC(=O)c2ccc[n+]([O-])c2)C1 (stereo not given),-2.3,-5.9,5.8,0.2,31.5*,-0.2
N#Cc1nc(N(c2ccccc2)c2ccccc2)nc(-n2cccc2)n1,nt,nt,nt,-0.4,nt,nt
COc1ccc(-n2[nH]c(C)cc2=O)cc1,-0.7,0.0,-14.3,-1.2,32.6*,0.2
CC1=C/C(=C\c2ccc(N(C)C)cc2)c2ccccc21,nt,nt,nt,0.0,nt,nt
COc1cc(/C=C2\C=Cc3ccccc32)cc(OC)c1OC,nt,nt,nt,-0.4,nt,nt
O=C(Cc1ccccc1)Nc1nc(-c2cccs2)cs1,93.7*,-7.1,-19.1,0.5,19.6,1.3
Cc1ccccc1OCC(=O)NNC(=O)CCc1ccccc1,2.5,5.3,-2.7,0.3,31.8*,-0.5
COc1cc(/C=C2\SC(=O)N(CC(=O)Nc3ccccc3F)C2=O)cc(Cl)c1O,?,-18.4,5.2,?,10.8,100.6*
COc1ccc(CCSc2n[nH]c(C(C)C)n2)cc1,nt,nt,nt,-1.3,nt,nt
CC1(C)CCN2CCC(C)(C)c3c(O)ccc1c32,?,-12.3,-4.9,?,1.6,34.4*
CN(C)c1ccc(C(=O)Oc2cc(O/N=[N+](\[O-])N(C)C)c([N+](=O)[O-])cc2[N+](=O)[O-])cc1,nt,nt,-9.6,0.5,nt,nt
C(=C\c1c[nH]c2ccccc12)/c1ccnc2ccccc12,nt,nt,nt,1.4,nt,nt
Cc1ccc(-c2nc3cccc(C)n3c2Nc2ccc(F)cc2)o1,nt,nt,nt,-0.6,nt,nt
COc1ccc(N/C(N)=N/c2nc(C)cc(C)n2)cc1,nt,nt,-3.2,?,nt,nt
Cc1ccc(S(=O)(=O)N2CCN(c3nc(-c4cccs4)nc4ccccc34)CC2)c(C)c1,nt,nt,nt,-0.4,nt,nt
C=C1NN(Cc2ccc(OC)cc2)C(=O)N1c1ccccc1,nt,nt,nt,-0.6,nt,nt
O=C(Nc1ncnc2nc[nH]c12)c1ccccc1,nt,nt,nt,-0.9,nt,nt
COc1ccc2c(n1)Sc1nc3ccccc3nc1N2,109.7*,11.2,-7.3,82.2*,9.5,90.3*
COc1ccccc1N1CCN(C(=O)c2cc3cc(Br)ccc3oc2=O)CC1,nt,nt,9.9,-0.1,-8.1,-0.6
O=C(CC1Sc2ncnn2C1=O)Nc1ccccc1 (stereo not given),-1.8,11.2,-2.1,0.4,30.3*,-0.6
COc1ccc(CNc2ccccc2C(=O)NCc2ccccc2)cc1COc1ccc(NC(C)=O)cc1,nt,nt,nt,-0.5,nt,nt
CN1C(=O)/C(=C/c2cccc(Cl)c2)Sc2ccc(C(=O)NCc3cccnc3)cc21,-9.8,82.4*,23.8,1.0,4.6,-0.4
Cc1nn(CCCC(=O)Nc2cnn(Cc3ccc(F)cc3)c2)c(C)c1[N+](=O)[O-],-0.3,-14.3,-10.0,0.6,-2.8,0.3

# Screening results: PubChem BioAssay, National Center for Advancing Translational Sciences (NCATS)
